Inconclusive results are not listed. Calls of active or inactive are those of the source. Calls follow the shape of the dose curve; as a rule, active = well fitted inhibition curve with a large enough effect; inconclusive = small, poorly fitted or top-dose-only effect; inactive = no such curve, though single readings can be large or run the other way.
tested on: Zika virus NS2B-NS3 protease (linked construct); assay: Primary screen NINDS Rhodamine qHTS for Zika virus inhibitors (AID 1347160); settings: purified NS2B-NS3 protease, Rhodamine110 substrate fluorescence; series mostly up to 57.1 µM; activity change, negative = inhibition: at the top concentration; also: nearly all actives have a fitted effect of over 55% in size
In short: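 Single-chain NS2B-NS3 protease, 25 nM, pH 8.0; compounds preincubated 15 min. Activity: Rhodamine110 release from 1.5 microM substrate over 15 min, room temperature, data fitted to 4-parameter Hill.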
% is scaled to controls: 0 for no effect and ±100 for the full control effect.

Structure (SMILES) | outcome | activity change, negative = inhibition
CC(C)c1ccccc1OC(=O)NCCc1ccc2ccccc2c1 | inactive | –
C=C[C@](C)(O)CC[C@H]1C(C)=CC(=O)[C@H]2C(C)(C)CCC[C@]12C | – | -5.74% (inactive)
O=C1COC2(CCN(S(=O)(=O)c3ccc(-c4ccc5cccnc5c4)cc3)CC2)CN1C1CC1 | – | 45.6% (inactive)
c1cc(-c2cnn3cc(-c4ccc(N5CCNCC5)cc4)cnc23)c2cccnc2c1 | – | 16.3% (inactive)
CCn1c2ccccc2c2cc(Nc3ccnc(NCCCN4CCOCC4)n3)ccc21 | – | 293% (inactive)
COc1ccc(CN2CCN(CCCSc3cc(C(C)(C)C)c(O)c(C(C)(C)C)c3)CC2)c(OC)c1OC | – | 51.5% [at 15.1 µM] (inactive)
C=CC(=O)N1CC(N2CCN(C(=O)CNc3cc(C4CC4)c(Cl)cc3O)CC2)C1 | – | 0.888% (inactive)
CCN1CCN(Cc2ccc(NC(=O)c3ccc(C)c(Oc4ccnc5[nH]ccc45)c3)cc2C(F)(F)F)CC1 | – | 851% [at 33.1 µM] (inactive)
O=C(NCc1ccccc1)c1ccc2c(=O)n(-c3cccc(C(F)(F)F)c3)c(=S)[nH]c2c1 | – | -28.2% (inactive)
C=C1C(=O)O[C@@H]2/C=C(\CO)CC/C=C(/C=O)C[C@H](O)[C@@H]12 | – | 5.36% (inactive)
O=C(c1ccc(F)cc1)N1CCCC(c2nc(-c3ccc(F)cc3)no2)C1 (centres undefined) | inactive | –
COc1ccc(C(=O)O[C@H]2C=COC=C3C=C4C(=O)N(C)C(=S)C(=O)N4[C@@H]32)cc1Oc1cc(C=O)ccc1O | – | -14.5% [at 33.1 µM] (inactive)
C=C(C(=O)OC[C@H]1O[C@@H](OC(=O)/C=C/c2ccccc2)[C@H](O)[C@@H](O)[C@@H]1O)C(O)CO (some centres undefined) | inactive [at 33.1 µM] | –
FC(F)(F)c1ccccc1-c1cc(C(F)(F)F)c2nc(C3=NOC4(CCCCC4)C3)[nH]c2c1 | inactive | –

Reference: PubChem BioAssay (NCATS)
